Results as given in PubChem BioAssay (NCI).
The panel holds about 79,000 compounds, 15% with a hit somewhere; the sample as a whole holds those more often. The source made the active and inactive calls. Rule as the data show it: active = growth inhibition above about 70%; inactive = the rest.

How the values were obtained:
[1] = NCI Yeast Anticancer Drug Screen. Data for the rad52 strain (AID 147);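 also: 0% = growth of vehicle-treated control cultures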; settings: S. cerevisiae rad52 mutant growth inhibition, active compounds read high
Procedure, shortened: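 Vehicle-treated cultures served as the reference for growth inhibition of compound-exposed yeast bearing a DNA repair mutation.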

[2] = NCI Yeast Anticancer Drug Screen. Data for the wt1 strain (AID 149);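 also: 0% = growth of vehicle-treated wt1 cultures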; settings: S. cerevisiae wt1 strain (SPY 50644) growth inhibition, active compounds read high
Procedure, shortened: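 Compounds are added to wt1 yeast cultures. Growth is then measured. Inhibition is expressed relative to vehicle-treated controls.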

[3] = NCI Yeast Anticancer Drug Screen. Data for the rad50EPP+ strain (AID 151);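 also: 0% = growth of vehicle-treated control cultures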; settings: S. cerevisiae rad50 mutant strain, active compounds read high
Procedure, shortened: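 In this screen, rad50EPP+ yeast were exposed to compounds. Growth inhibition was scored against vehicle-treated controls.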

[4] = NCI Yeast Anticancer Drug Screen. Data for the mgt1 strain (AID 153); settings: S. cerevisiae mgt1 mutant growth inhibition, active compounds read high
Procedure, shortened: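 mgt1 strain exposed; growth vs vehicle control recorded as inhibition.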

[5] = NCI Yeast Anticancer Drug Screen. Data for the rad50 strain (AID 155);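 also: 0% = growth of vehicle-only cultures of the same strain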; settings: S. cerevisiae rad50 strain growth inhibition, active compounds read high
Procedure, shortened: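 Inhibition values express reduced yeast growth in compound-treated cultures relative to vehicle-treated controls.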

[6] = NCI Yeast Anticancer Drug Screen. Data for the mec2-1 strain (AID 157); settings: S. cerevisiae mec2-1 strain, active compounds read high
Procedure, shortened: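 Vehicle-treated cultures served as reference for growth inhibition of compound-exposed mec2-1 yeast.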

[7] = NCI Yeast Anticancer Drug Screen. Data for the rad14 strain (AID 159);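 also: 0% = growth of vehicle-treated control cultures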; settings: S. cerevisiae rad14 strain growth inhibition, active compounds read high
Procedure, shortened: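 A mutant yeast strain defective in DNA damage repair is treated with compound; inhibition of its growth is scored against untreated, vehicle-exposed cultures.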

[8] = NCI Yeast Anticancer Drug Screen. Data for the sgs1 mgt1 strain (AID 161);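 also: 0% = growth of cultures given vehicle only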; settings: S. cerevisiae sgs1 mgt1 strain, active compounds read high
Procedure, shortened: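 Test agents were incubated with a DNA-repair-mutant yeast strain. Growth was then read and compared against vehicle-treated controls.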

[9] = NCI Yeast Anticancer Drug Screen. Data for the CLN2oe strain (AID 163);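 also: 0% = growth of vehicle-only control cultures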; settings: S. cerevisiae CLN2oe strain, active compounds read high
Procedure, shortened: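 Inhibition relative to vehicle-treated yeast is reported. Cells: strain with genetic alteration in cell-cycle control, grown with compound.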

[10] = NCI Yeast Anticancer Drug Screen. Data for the cln2 rad14 strain (AID 165);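 also: 0% = growth equal to vehicle treated cultures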; settings: S. cerevisiae cln2 rad14 strain, active compounds read high
Procedure, shortened: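 Each compound was tested on cln2 rad14 yeast. Inhibition of growth was calculated against vehicle-exposed controls.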

[11] = NCI Yeast Anticancer Drug Screen. Data for the bub3 strain (AID 167); settings: S. cerevisiae bub3 mutant strain, active compounds read high
Procedure, shortened: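 Steps: expose the mutant yeast strain to compound; grow alongside vehicle-treated cultures; measure growth; express inhibition against the vehicle cultures.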

[12] = NCI Yeast Anticancer Drug Screen. Data for the wt2 strain (AID 169);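 also: 0% = growth of vehicle-treated yeast cultures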; settings: S. cerevisiae wt2 strain growth inhibition, active compounds read high
Procedure, shortened: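 Inhibition of yeast growth was determined after compound treatment, normalised to controls receiving only vehicle.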

[13] = NCI Yeast Anticancer Drug Screen. Data for the mlh1 strain (AID 171);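 also: 0% = growth of vehicle-treated control cultures of the same strain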; settings: S. cerevisiae mlh1 strain growth inhibition, active compounds read high
Procedure, shortened: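 Vehicle-normalised growth inhibition of a repair- or checkpoint-altered yeast strain following compound treatment.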

[14] = NCI Yeast Anticancer Drug Screen. Data for the sgs1 strain (AID 173);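 also: 0% = growth of vehicle-only control cultures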; settings: S. cerevisiae sgs1 mutant, active compounds read high
Procedure, shortened: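 Screen format: yeast with repair or checkpoint alterations, compound exposure, growth read relative to vehicle.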

[15] = NCI Yeast Anticancer Drug Screen. Data for the mlh1 rad18 strain (AID 175); settings: S. cerevisiae mlh1 rad18 strain growth inhibition, active compounds read high
Procedure, shortened: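 Vehicle-treated cultures served as the reference for growth inhibition in a yeast strain carrying DNA damage repair alterations exposed to each compound.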

[16] = NCI Yeast Anticancer Drug Screen. Data for the rad18 strain (AID 177); settings: S. cerevisiae rad18 mutant growth inhibition, active compounds read high
Procedure, shortened: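 Test articles were incubated with altered yeast defective in DNA damage repair. Results are given as inhibition of growth versus vehicle.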

[17] = at 5.0 µM (retest, dose inferred, filed as 0.5)
[18] = at 50.0 µM (retest, dose inferred, filed as 5.0)

Measured: growth inhibition

CCN1CCC(O)(c2ccc(Oc3ccc(Cl)cc3)cc2)C(C(=O)c2ccc(Oc3ccc(Cl)cc3)cc2)C1 (stereo unspecified)
inactive: [1]; at 1.2 µM -10% | [1]; at 3.7 µM -14% | [1]; at 11.0 µM -16% | [1]; at 33.0 µM -6% | [1]; at 100.0 µM 12% | [2]; at 1.2 µM -51% | [2]; at 3.7 µM -27% | [2]; at 11.0 µM -44% | [2]; at 33.0 µM -46% | [2]; at 100.0 µM -8% | [3]; at 1.2 µM -7% | [3]; at 3.7 µM 0% | [3]; at 11.0 µM 4% | [3]; at 33.0 µM -2% | [3]; at 100.0 µM 7% | [4]; at 1.2 µM 30% | [4]; at 3.7 µM 64% | [4]; at 11.0 µM 42% | [4]; at 33.0 µM 47% | [4]; at 100.0 µM 59% | [5]; at 1.2 µM -20% | [5]; at 3.7 µM -7% | [5]; [17] 51% | [5]; at 11.0 µM -8% | [5]; at 33.0 µM -30% | [5]; [18] 7% | [5]; at 100.0 µM -6% | [6]; at 1.2 µM 0% | [6]; at 3.7 µM 28% | [6]; [17] 68% | [6]; at 11.0 µM 26% | [6]; at 33.0 µM 1% | [6]; [18] -2% | [6]; at 100.0 µM 8% | [7]; at 1.2 µM -4% | [7]; at 3.7 µM 16% | [7]; at 11.0 µM 11% | [7]; at 33.0 µM 21% | [7]; at 100.0 µM 45% | [9]; at 1.2 µM 28% | [9]; at 3.7 µM 44% | [9]; at 11.0 µM 35% | [9]; at 33.0 µM 33% | [9]; at 100.0 µM 16% | [10]; [17] 23% | [11]; at 1.2 µM 22% | [11]; at 3.7 µM 39% | [11]; at 11.0 µM 50% | [11]; at 33.0 µM 39% | [11]; at 100.0 µM 51% | [12]; at 1.2 µM -21% | [12]; at 3.7 µM 35% | [12]; at 11.0 µM 5% | [12]; at 33.0 µM -13% | [12]; at 100.0 µM 23% | [13]; at 1.2 µM -1% | [13]; at 3.7 µM -4% | [13]; at 11.0 µM -8% | [13]; at 33.0 µM -4% | [13]; at 100.0 µM 0% | [14]; at 1.2 µM -27% | [14]; at 3.7 µM 63% | [14]; at 11.0 µM 20% | [14]; at 33.0 µM 11% | [14]; at 100.0 µM 33% | [15]; [18] 18%
active: [5]; at 50.0 µM 83% | [6]; at 50.0 µM 93.2% | [8]; [17] 97% | [8]; [18] 98% | [8]; at 50.0 µM 89.2% | [10]; [18] 98% | [10]; at 50.0 µM 87.5% | [11]; [17] 87% | [11]; [18] 98% | [11]; at 50.0 µM 90.2% | [15]; [17] 82% | [15]; at 50.0 µM 90.5%

C=COC(=O)N[C@H]1CCc2cc(OC)c(OC)c(OC)c2-c2ccc(SC)c(=O)cc21
inactive: [1]; at 1.2 µM -2% | [1]; at 3.7 µM 1% | [1]; at 11.0 µM 6% | [1]; at 33.0 µM 14% | [2]; at 1.2 µM -2% | [2]; at 3.7 µM -2% | [2]; at 11.0 µM -3% | [2]; at 33.0 µM -2% | [2]; at 100.0 µM 18% | [3]; at 1.2 µM -8% | [3]; at 3.7 µM -2% | [3]; at 11.0 µM -3% | [3]; at 33.0 µM -6% | [3]; at 100.0 µM -2% | [4]; at 1.2 µM -5% | [4]; at 3.7 µM -8% | [4]; at 11.0 µM -4% | [4]; at 33.0 µM 13% | [4]; at 100.0 µM 64% | [5]; at 1.2 µM 1% | [5]; at 3.7 µM 4% | [5]; [17] -6% | [5]; at 11.0 µM 10% | [5]; at 33.0 µM 20% | [5]; [18] 34% | [5]; at 50.0 µM 38.5% | [6]; at 1.2 µM -5% | [6]; at 3.7 µM -4% | [6]; [17] -9% | [6]; at 11.0 µM -5% | [6]; at 33.0 µM 2% | [6]; [18] 41% | [6]; at 50.0 µM 30.9% | [7]; at 1.2 µM -1% | [7]; at 3.7 µM -1% | [7]; at 11.0 µM 6% | [7]; at 33.0 µM 19% | [8]; [17] -9% | [8]; [18] 42% | [8]; at 50.0 µM 38% | [9]; at 1.2 µM -4% | [9]; at 3.7 µM -2% | [9]; at 11.0 µM -12% | [9]; at 33.0 µM -10% | [10]; [17] 3% | [10]; [18] 6% | [10]; at 50.0 µM 20.4% | [11]; at 1.2 µM -3% | [11]; at 3.7 µM -6% | [11]; [17] -3% | [11]; at 11.0 µM -6% | [11]; at 33.0 µM 4% | [11]; [18] 67% | [11]; at 50.0 µM 34.2% | [11]; at 100.0 µM 58% | [12]; at 1.2 µM -3% | [12]; at 3.7 µM -4% | [12]; at 11.0 µM -3% | [12]; at 33.0 µM 1% | [13]; at 1.2 µM 1% | [13]; at 3.7 µM -1% | [13]; at 11.0 µM 0% | [13]; at 33.0 µM 12% | [14]; at 1.2 µM -2% | [14]; at 3.7 µM -3% | [14]; at 11.0 µM 1% | [14]; at 33.0 µM 14% | [15]; [17] -8% | [15]; [18] 30% | [15]; at 50.0 µM 29.1% | [16]; at 1.2 µM -2% | [16]; at 3.7 µM 0% | [16]; at 11.0 µM 3% | [16]; at 33.0 µM 13%
active: [1]; at 100.0 µM 75% | [5]; at 100.0 µM 88% | [6]; at 100.0 µM 73% | [7]; at 100.0 µM 93% | [9]; at 100.0 µM 80% | [12]; at 100.0 µM 76% | [13]; at 100.0 µM 84% | [14]; at 100.0 µM 73% | [16]; at 100.0 µM 75%

O=S(=O)(NC1CCCC(c2ccccc2)C1)c1ccccc1 (stereo unspecified)
active: [1]; at 100.0 µM 90% | [4]; at 100.0 µM 95% | [5]; [18] 71% | [5]; at 100.0 µM 93% | [6]; at 100.0 µM 82% | [7]; at 100.0 µM 96% | [9]; at 100.0 µM 95% | [11]; [18] 76% | [11]; at 100.0 µM 87%
inactive: [1]; at 1.2 µM 1% | [1]; at 3.7 µM 3% | [1]; at 11.0 µM 3% | [1]; at 33.0 µM 10% | [2]; at 1.2 µM -1% | [2]; at 3.7 µM -4% | [2]; at 11.0 µM 2% | [2]; at 33.0 µM -3% | [2]; at 100.0 µM 50% | [3]; at 1.2 µM -1% | [3]; at 3.7 µM 1% | [3]; at 11.0 µM -1% | [3]; at 33.0 µM 3% | [3]; at 100.0 µM 20% | [4]; at 1.2 µM -3% | [4]; at 3.7 µM -2% | [4]; at 11.0 µM -1% | [4]; at 33.0 µM -2% | [5]; at 1.2 µM 3% | [5]; at 3.7 µM 3% | [5]; [17] -9% | [5]; at 11.0 µM 2% | [5]; at 33.0 µM 11% | [5]; at 50.0 µM 18.2% | [6]; at 1.2 µM -8% | [6]; at 3.7 µM -2% | [6]; [17] -12% | [6]; at 11.0 µM -3% | [6]; at 33.0 µM 0% | [6]; [18] -7% | [6]; at 50.0 µM 24.6% | [7]; at 1.2 µM 1% | [7]; at 3.7 µM 2% | [7]; at 11.0 µM 2% | [7]; at 33.0 µM 4% | [8]; [17] -24% | [8]; [18] 23% | [8]; at 50.0 µM 19.4% | [9]; at 1.2 µM -4% | [9]; at 3.7 µM -4% | [9]; at 11.0 µM 2% | [9]; at 33.0 µM 9% | [10]; [17] -13% | [10]; [18] 16% | [10]; at 50.0 µM 50.8% | [11]; at 1.2 µM 1% | [11]; at 3.7 µM -1% | [11]; [17] -8% | [11]; at 11.0 µM 0% | [11]; at 33.0 µM 15% | [11]; at 50.0 µM 60.8%
